TDP1 block – qHTS Assay for Inhibitors of Tyrosyl-DNA Phosphodiesterase (TDP1) | Tyrosyl-DNA phosphodiesterase 1 (Homo sapiens), Q9NUW8 | recombinant TDP1, AlphaScreen DNA substrate cleavage | Potency, µM (top dose mostly 130 µM), inactives show top-dose activity change, negative = inhibition, hits mostly inhibitors | actives 0.28% (n = 350,000); also: potency is read from the fitted curve at half-maximal effect; % is scaled to controls: 0 for no effect and ±100 for the full control effect; nearly all actives have a fitted effect of over 40% in size
Target sequence (Q9NUW8 whole entry, looked up): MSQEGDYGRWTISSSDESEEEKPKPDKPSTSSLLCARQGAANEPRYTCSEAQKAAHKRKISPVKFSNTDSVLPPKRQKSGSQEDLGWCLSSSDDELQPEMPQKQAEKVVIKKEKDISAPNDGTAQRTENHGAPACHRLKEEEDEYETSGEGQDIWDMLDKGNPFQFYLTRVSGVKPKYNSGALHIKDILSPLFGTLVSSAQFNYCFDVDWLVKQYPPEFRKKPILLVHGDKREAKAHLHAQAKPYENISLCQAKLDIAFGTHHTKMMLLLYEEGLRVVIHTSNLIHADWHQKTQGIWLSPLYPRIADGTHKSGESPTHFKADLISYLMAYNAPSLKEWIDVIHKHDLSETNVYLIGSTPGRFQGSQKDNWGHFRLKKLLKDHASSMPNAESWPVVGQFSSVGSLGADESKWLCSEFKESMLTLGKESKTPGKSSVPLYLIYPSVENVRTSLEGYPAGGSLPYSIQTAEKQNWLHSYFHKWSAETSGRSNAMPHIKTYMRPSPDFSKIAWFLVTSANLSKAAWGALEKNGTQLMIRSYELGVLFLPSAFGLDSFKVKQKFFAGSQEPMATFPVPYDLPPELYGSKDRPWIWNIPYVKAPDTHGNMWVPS
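Steps: enzyme plus compound, 15 min RT; add biotin/phosphotyrosine-FITC oligonucleotide (15 nM final), react 5 min; add donor/acceptor beads (10 ug/ml final), 10 min; read AlphaScreen. Tdp1 at 1 nM final.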
DT40 TDP1 no CPT – qHTS for Inhibitors of human tyrosyl-DNA phosphodiesterase 1 (TDP1): qHTS in cells in absence of CPT | Potency, µM (series often up to 46.2 µM), without a hit: top-dose activity change, negative = growth inhibition, usual class: inhibitors | AID 686978, 2013 | actives 15% (n = 420,000) | DT40 Tdp1-/- hTDP1 cells, no CPT, ATP luminescence, 48 h; also: potency is read from the fitted curve at half-maximal effect; % is scaled to controls: 0 for no effect and ±100 for the full control effect; nearly all actives have a fitted effect of over 55% in size
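Compound effects on proliferation are scored in DT40 Tdp1-/-;hTDP1 cells in the absence of CPT. ATP levels (CellTiter-Glo luminescence) are recorded after a ≥48 hr, 37 °C incubation.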
IL-1B inflam inh – qHTS for Inhibitors of Inflammasome Signaling: IL-1-beta AlphaLISA Primary Screen; actives 4.7% (n = 360,000); activity change, % at 57.5 µM; THP-1 LPS/ATP IL-1B secretion, AlphaLISA, 16 h; active compounds read low; in the data active = activity change below about -50%; inconclusive = mostly about -30% to -49%; also: % is scaled to controls: 0 for no effect and ±100 for the full control effect
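THP-1 cells pretreated 1 hr with compounds (up to 57.5 uM final), then stimulated with LPS (250 ng/mL final) plus ATP (1.25 mM final); secreted IL-1B measured by AlphaLISA after 16 hr, decreased signal indicating inhibition.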
HepG2 tox – qHTS for Inhibitors of TGF-b: Cytotox Counterscreen; actives 0.76% (n = 410,000); Potency, µM (doses to about 46.1 µM), for inactives: at the top dose activity change, negative = cytotoxicity, most hits filed as cytotoxic; HepG2 CAGA-GFP viability, ATP luminescence, 18 h; also: potency is read from the fitted curve at half-maximal effect
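HepG2 CAGA-GFP cells (1000/well, DMEM with 1% FBS) received compound, then TGF-beta at 500 pg/mL final, and were incubated 18 hours at 37 degrees C. Viability was read by CellTiter-Glo luminescence. Media-only wells were set as complete cell-killing and DMSO as no toxicity.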
TDP1 cell CPT – qHTS for Inhibitors of human tyrosyl-DNA phosphodiesterase 1 (TDP1): qHTS in cells in presence of CPT. chicken DT40 Tdp1-/-;hTDP1 cells + 20 nM CPT, ATP luminescence, 48 h. Potency, µM (titrated, usually from 46.2 µM), inactives show top-dose activity change, negative = growth inhibition, hits mostly inhibitors. actives 12% (n = 420,000); also: potency is read from the fitted curve at half-maximal effect; % is scaled to controls: 0 for no effect and ±100 for the full control effect; nearly all actives have a fitted effect of over 55% in size
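Chicken DT40 Tdp1-/- cells stably complemented with human TDP1 were seeded at 400 cells/well in medium containing 20 nM camptothecin, exposed to pin-transferred compounds, and grown at 37 °C for at least 48 hr. Viability was read as ATP luminescence.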
TGFb inhibitor – qHTS for Inhibitors of TGF-b; HepG2 CAGA-GFP TGF-b/SMAD3 reporter, GFP fluorescence, 18 h; TGF-beta stimulated, 500 pg/mL final; Potency, µM (series often up to 46.1 µM), inactives show at the highest dose activity, negative = inhibition, most hits filed as inhibitors; actives 1.2% (n = 410,000); AID 588855, 2011; also: potency is read from the fitted curve at half-maximal effect; % is scaled to controls: 0 for no effect and ±100 for the full control effect; nearly all actives have a fitted effect of over 65% in size
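Inhibition was scored as loss of TGF-beta-induced (500 pg/mL final, 18 hours, 37 degrees C) GFP in HEPG2 cells carrying a CAGA-GFP reporter, in DMEM with 1% FBS. Well GFP was summed per cell; Activity was normalised to unstimulated and stimulated DMSO wells, then concentration-response fitting.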
Starred values were filed as active, the others as inactive; ? = inconclusive; / = no result given; [ ] = another dose, or the depositor's remark. An excerpt weighted towards active compounds, which were near 18% of everything screened. Unless noted, calls follow the shape of the dose curve; as a rule, active = well fitted curve in the direction sought with a large enough effect; inconclusive = small, poorly fitted or top-dose-only effect, or another doubt; inactive = no such curve, though single readings can be large; an effect the other way counts as inactive or inconclusive.

SMILES | TDP1 block | DT40 TDP1 no CPT | IL-1B inflam inh | HepG2 tox | TDP1 cell CPT | TGFb inhibitor
Cc1ccc(NC(=O)CNc2ccc(OC(C)C)cc2)c(C)c1 | 9%[56.1 µM] | ? | -23 | -39% | ? | 0%
COc1cccc(C(=O)NNS(=O)(=O)c2ccc(C)cc2)c1 | / | -4% | 6 | -2% | 25% | 4%
O=C(c1cc2nc(-c3ccc(F)cc3)cc(C(F)(F)F)n2n1)N1CCCCC1c1cccnc1 (stereo not given) | -2% | 9.2µM* | -62* | -14% | 13µM* | ?
COc1ccccc1NC(=O)c1cc2c(=O)n(Cc3cccs3)ccc2nc1C | 7% | 23µM* | / | -23% | ? | ?
COc1ccc2c(c1)c(C(=O)N/N=C/c1cccc(Br)c1)c(C)n2C | / | 10µM* | 0 | 14% | ? | ?
Cc1nnc(SCC(=O)Nc2sc3c(c2C(N)=O)CCC(C)C3)[nH]c1=O (stereo not given) | -6% | 4% | -6 | 1% | 1% | 15%
CC(C)CC(=O)Nc1nnc(S(=O)(=O)Nc2ccccc2)s1 | / | -1% | -4 | -4% | 1% | 2%
COc1ccc(-n2c(C)cc(C(=O)Cn3nc(C(=O)O)c4ccccc4c3=O)c2C)cc1 | -7% | 16µM* | 0 | -55% | ? | -10%
COc1ccc(-c2csc3ncn(-c4ccccc4OC)c(=O)c23)cc1OC | 5% | 23µM* | -13 | -19% | ? | -4%
Cc1ccc(CNC(=O)c2nc(SCc3ccccc3C)ncc2Cl)cc1 | 2% | ? | / | 5% | ? | 5%
CCOC(=O)C1(CCCc2ccccc2)CCN(C(=O)CCN2CCCCC2=O)CC1 | -1% | 16µM* | -5 | -18% | ? | -21%
CCCCN(C=O)c1c(CC)nc2ccc(C(=O)NCc3ccccc3OC)cn12 | / | ? | -6 | -1% | ? | -8%
Cc1nn(Cc2ccc(Cl)cc2)c(C)c1NC(=O)/C=C/c1cnn(C)c1 | 4% | ? | 0 | 7% | ? | 1%
COc1ccccc1-c1ccc(SCc2ccc(F)cc2)nn1 | -5% | -2% | ? | -16% | -18% | -1%
O=C(NCc1nc2ccccc2[nH]1)C1=C[C@H](c2csc3ccccc23)C[C@H](OCc2ccc(CO)cc2)O1 | 5% | 15µM* | -29 | -14% | ? | -16%
Cc1ccc(-c2nc3ccc(C)cn3c2Cc2ccccc2C(F)(F)F)cc1 | / | ? | -28 | -83% | 29µM* | ?
CCOc1ccc(-c2ccc(/C=C3/C(=N)N4C=CSC4=NC3=O)o2)c([N+](=O)[O-])c1 | 3% | ? | 7 | 36% | 21µM* | -4%
C[C@H](NS(=O)(=O)c1ccc(F)cc1)C(=O)OCC(=O)c1c(N)n(C)c(=O)n(C)c1=O | -1% | -18% | 25 | -9% | -6% | 4%
Cc1cccc(NC(=O)CSc2nnc(CNC(=O)c3ccc(S(=O)(=O)N(C)C)cc3)n2-c2cccc(C)c2)c1 | -6% | ? | -4 | -2% | 16µM* | -6%
COc1ccc2c(c1)CCc1c(C(=O)Nc3ccn(Cc4ccc(C)cc4)n3)noc1-2 | 0% | ? | -9 | -39% | -29% | -17%
CSc1ccc(CN(C)C(=O)C(Cc2ccccc2)NC(=O)c2ccccc2)cc1 (stereo not given) | 5% | ? | 8 | 1% | ? | -6%
O=C(CSc1ncnc2c1cnn2-c1cccc(Cl)c1)NCC1CCCO1 (stereo not given) | 3% | 15µM* | -17 | -39% | ? | 0%
CCCCC(=O)NC(=S)NNC(=O)CCc1ccccc1 | 4% | 21µM* | 174 | -13% | 21µM* | 9%
Fc1ccc(NC(=S)Nc2ccc(Cl)cc2Cl)cc1 | 3% | 26µM* | -87* | 0% | ? | -26%
Cc1ccc(C)c(CC(=O)N2CCCCC2c2cc(C(=O)Nc3ccc(F)c(Cl)c3)no2)c1 (stereo not given) | / | 23µM* | -16 | -31% | 21µM* | -12%
SMILES | TDP1 block | DT40 TDP1 no CPT | IL-1B inflam inh | HepG2 tox | TDP1 cell CPT | TGFb inhibitor
Cc1cccc(CNC(=O)CN2C(=O)CSc3c2c(C)nn3-c2ccccc2)c1 | 7% | -23% | / | -4% | ? | ?
Cc1cccc(NC(=O)CSc2nnc(CNC(=O)c3ccc(S(=O)(=O)N(C)C)cc3)n2-c2ccccc2)c1 | 0% | ? | 7 | 7% | -27% | 7%
COc1cc(OC)cc(-c2nc3n(n2)C(c2ccccc2)C(C(N)=O)=C(C)N3)c1 (stereo not given) | / | -27% | / | 13% | -20% | 5%
COc1ccc(N(C)C2=NS(=O)(=O)c3ccccc32)cc1 | 4% | 2.6µM* | 44 | -6% | 3.7µM* | -11%
Cc1ccnc(Nc2nc(-c3ccc(O)cc3O)cs2)c1 | / | 3% | -1 | 11µM* | ? | 11µM*
Cc1nonc1C(=O)N/N=C/c1ccc(O)cc1O | 6% | 3.7µM* | 142 | -41% | 3.3µM* | -28%
O=C(Nc1ccc(F)cc1Cl)c1cnc(N2CCOCC2)c2ccccc12 | 1% | ? | / | -7% | ? | 42%
CC(C)N=c1scc(-c2cccs2)n1/N=C/c1ccc(O)c(O)c1O | 12% | 13µM* | -83* | -31% | 13µM* | 3%
Cn1c(N)c(C(=O)COC(=O)c2ccc(-c3ccccc3)cc2)c(=O)n(C)c1=O | -5% | ? | 19 | -4% | ? | -7%
CCOC(=O)CSc1nc2sc3c(c2c(=O)n1-c1ccc(OC)cc1)CC(C(C)C)OC3 (stereo not given) | / | -19% | / | -5% | -2% | 0%
COc1cc(NC(=O)Cc2ccccc2)ccc1NC(=O)c1ccccc1 | 5% | ? | -14 | -17% | 1% | 8%
CCOC(=O)[C@]12CCC=C1N(Cc1ccc(Cl)cc1Cl)C(=O)[C@H](CC(=O)NCc1cccc(C(F)(F)F)c1)C2 | / | ? | 0 | / | ? | /
CCn1cc([N+](=O)[O-])c(C(=O)Nc2nc(-c3ccc(C)cc3)c(C)s2)n1 | 6% | -27% | -55* | -77% | 21% | ?
O=S(=O)(c1ccccc1)N1CCC(O)(CSc2ccc(Cl)cc2)CC1 | -1% | 26µM* | ? | -3% | ? | ?
CSc1ccccc1OCc1cc(C(=O)N2CCC[C@H]2C(N)=O)no1 | 1% | -10% | -4 | -4% | 20% | -4%
CCC(=O)Nc1nc2ccc(NC(C)=O)cc2s1 | -2% | -1% | 10 | 3% | -8% | -26%
C#Cc1cccc(C(=O)NCc2nc(-c3ccccc3NC(C)=O)oc2C)c1 | / | -8% | / | / | 0%[9.04 µM] | /
COC(=O)[C@@]1(Cc2ccc(F)cc2)[C@H]2c3cc(C(=O)N4CCCC4)n(Cc4ccc(C)c(F)c4F)c3C[C@H]2CN1C(=O)c1ccccc1 | 16% | 23µM* | 0 | / | ? | /
Nc1c(N(Cc2ccco2)C(=O)COc2ccccc2F)c(=O)[nH]c(=O)n1Cc1ccccc1 | 0% | -10% | -6 | -4% | -13% | -9%

Screening results from PubChem BioAssay.
